We go through 40 molecules from PubChem BioAssay (Tox21).

Inconclusive results are not listed. Active and inactive are the calls of the source. Calls come from the whole dose curve; as a rule, active = well fitted cell-killing curve with a large enough effect in the repeat runs; inconclusive = weak or mixed curves, or effect the other way; inactive = flat fitted curve, though single readings scatter.

This assay can be described thus: qHTS assay to identify small molecule antagonists of the retinoid acid receptor (RAR) signaling pathway - cell viability counter screen (AID 1159551). Note: nearly all actives have a fitted effect of over 35% in size. The following applies: C3RL4 cells viability, ATP luminescence (CellTiter-Glo), 6 h; series mostly up to 92.4 µM. The text has this: U.S. Tox21 Program National Center for Advancing Translational Sciences [NCATS] NIH Chemical Genomics Center [NCGC] U.S. Environmental Protection Agency [EPA] National Institutes of Environmental Health Sciences [NIEHS] National Toxicology Program [NTP] U.S. Food and Drug Administration [FDA] Tox21 Assay Overview: All-trans Retinoic acid (atRA) is the potent natural metabolite of retinol and plays an important role in normal embryonic development and maintenance of cellular phenotype in adult animals. atRA is the activating ligand for the retinoic acid receptors (RARs) which form heterodimers with retinoid X receptors (RXRs) on the retinoic acid response element (RARE). Through activation of the RAR/RXRs nuclear receptors, atRA regulates the transcription of a large number of protein-coding genes and regulatory RNAs. Intracellular levels of atRA are controlled by the retinol signaling pathway (RSP) that regulates the biosynthesis and catabolism of atRA to maintain physiological levels. Chemicals that interfere with the RSP can cause abnormal intracellular levels of atRA and therefore are potential developmental toxicants. To assess compounds for the potential adverse effect on embryonic development through interfering with retinol signaling, a cell-based RARE luciferase reporter gene assay was used. C3RL4 cell line (OARSA/CFSAN/FDA, Laurel, MD) was used to screen Tox21 10K compound library for identifying inhibitors of the RSP. Also cytotoxicity was assessed by determining the viability of cells based on the quantitation of ATP.
Tox21 Assay Protocol Summary: C3RL4 cells were seeded at 1,000/well in 4 uL of assay medium into white solid 1,536-well tissue culture plates (Greiner Bio-One North America Inc. Monroe, NC) using a Multidrop Combi (Thermo Scientific, Waltham, MA) dispenser. After incubation at 37 C and 5% CO2 for an overnight, 23 nL of compounds dissolved in DMSO, positive control or DMSO only were transferred by a Pintool station (Kalypsys, San Diego, CA). One ul of 1 uM (final concentration) of Retinol was added right after the compound addition by using a Flying Reagent Dispenser (FRD) (Aurora Discovery, San Diego, CA). After 6 hr incubation at 37 C and 5% CO2, 5 uL of CellTiter-Glo reagent (Promega Corporation, Madison, WI) was added to each assay plate using an FRD. Luminescence was quantified on a ViewLux plate reader (PerkinElmer, Waltham, MA) after 30 min incubation at room temperature.
`COc1nc(C)nc(NC(=O)NS(=O)(=O)c2ccccc2OCCCl)n1`: the molecule was called inactive.
Take `CC1=C(O)C(=O)OC1C` (stereo not given): the molecule was classed as inactive.
With `O=C(C(Cl)Cl)N1CCOC12CCCCC2` the entry was “inactive”.
With `CC1(C)S[C@@H]2[C@H](NC(=O)C(C(=O)O)c3ccccc3)C(=O)N2[C@H]1C(=O)O` (stereo not given in full) the entry was “inactive”; with `NC(=O)Cc1cccc(C(=O)c2ccccc2)c1N`, “inactive”.
As to `CN1CCN(c2c(F)cc3c(=O)c(C(=O)O)cn(CCF)c3c2F)CC1`, the molecule was called inactive.
With `CC(C)CC(=O)OCc1ccccc1` the entry was “inactive”; with `Cc1ncc(CO)c(CN)c1O`, “inactive”.
With `CCCCC1CCC(=O)O1` (stereo not given) the entry was “inactive”; with `O=C(O)[C@@H]1CSCN1`, “inactive”.
For `NS(=O)(=O)c1cc(-c2nn[nH]n2)c(NCc2cccs2)cc1Cl`, the result was inactive.
With `OCc1c2ccccc2cc2ccccc12` the entry was “inactive”.
Take `COc1ccccc1N1CCN(CCCNc2cc(=O)n(C)c(=O)n2C)CC1`: the molecule was called inactive.
As for `CN1CCN(C2=Nc3cc(F)ccc3Cc3ccccc32)CC1`, the molecule was classed as inactive.
For `NCCC(O)(P(=O)(O)O)P(=O)(O)O`, the outcome was inactive.
In the case of `CC(=O)N(CC(O)CN(C(C)=O)c1c(I)c(C(=O)NCC(O)CO)c(I)c(C(=O)NCC(O)CO)c1I)c1c(I)c(C(=O)NCC(O)CO)c(I)c(C(=O)NCC(O)CO)c1I` (stereo not given), the call was inactive.
As for `COc1ccc2nc(NC(=O)Nc3ccccc3)sc2c1`, the result was inactive.
The entry for `CCCN(CCC)C(=O)C(CCC(=O)O)NC(=O)c1ccccc1` (stereo not given) is “inactive”; for `CCOC(=O)CS` it is “inactive”; for `CCC1(C)NC(=O)NC1=O` (stereo not given) it is “inactive”.
As for `O=c1[nH]c(=O)n([C@H]2C[C@H](O)[C@@H](CO)O2)cc1C(F)(F)F`, the result was inactive.
Regarding `O=C1CCCCC1C1CCCCC1` (stereo not given), the call was inactive.
The entry for `CCCCCCCCCC/C=C/C#N` is “inactive”; for `CCOC(=O)c1cc(=O)c2c(OCC(COc3cccc4oc(C(=O)OCC)cc(=O)c34)OC(=O)[C@@H](N)CCCCN)cccc2o1` it is “inactive”.
In the case of `Cc1c(-c2ccccc2)oc2c(C(=O)OCCN3CCCCC3)cccc2c1=O`, the molecule was classed as inactive.
Consider `Nc1ccc(Oc2ccc(N)c(N)c2)cc1`, for which the outcome was inactive.
As to `O=C(O)c1cccc(Cl)c1Cl`, the outcome was inactive.
The entry for `CCOC(=O)C(Br)c1ccccc1` (stereo not given) is “inactive”.
Turning to `Cc1ccc(C)c(N)c1`, the call was inactive.
With `CC(C)Nc1nc(N)nc(Cl)n1` the entry was “inactive”; with `COc1ccc(Nc2ccc(OC)cc2)cc1`, “inactive”.
The entry for `Cn1cnc2c(F)c(Nc3ccc(Br)cc3Cl)c(C(=O)NOCCO)cc21` is “inactive”.
For the molecule `COc1cc(N)c(Cl)cc1C(=O)NC1CCN(Cc2ccccc2)CC1`, the molecule was called inactive.
The entry for `CCC(=O)O[C@]1(C(=O)SCF)[C@H](C)C[C@H]2[C@@H]3C[C@H](F)C4=CC(=O)C=C[C@]4(C)[C@@]3(F)[C@@H](O)C[C@@]21C` is “inactive”.
On to `CC(C)CCCCCCc1ccc(OCCOCCO)cc1`, for which the molecule was called inactive.
In the case of `CCc1cc(Cl)c(OC)c(C(=O)NC[C@@H]2CCCN2CC)c1O`, the call was inactive.
With `CCCCCCn1c(=O)c2c(ncn2C)n(C)c1=O` the entry was “inactive”; with `OCC(CBr)(CBr)CBr`, “inactive”.
Regarding `C=C(C)C(=O)OCCOP(=O)(O)O`, the result was inactive.
The entry for `Cc1onc(-c2ccccc2)c1C(=O)Cl` is “inactive”.
